AmpC det inh: AmpC beta-lactamase inhibition, detergent assay; AID 584; actives 0.09% (n = 71,000); Potency, µM (series often up to 28.7 µM); purified AmpC, nitrocefin hydrolysis with detergent; active = well fitted curve in the direction sought with a large enough effect; inconclusive = small, poorly fitted or top-dose-only effect
Target sequence (P00811 whole entry, looked up): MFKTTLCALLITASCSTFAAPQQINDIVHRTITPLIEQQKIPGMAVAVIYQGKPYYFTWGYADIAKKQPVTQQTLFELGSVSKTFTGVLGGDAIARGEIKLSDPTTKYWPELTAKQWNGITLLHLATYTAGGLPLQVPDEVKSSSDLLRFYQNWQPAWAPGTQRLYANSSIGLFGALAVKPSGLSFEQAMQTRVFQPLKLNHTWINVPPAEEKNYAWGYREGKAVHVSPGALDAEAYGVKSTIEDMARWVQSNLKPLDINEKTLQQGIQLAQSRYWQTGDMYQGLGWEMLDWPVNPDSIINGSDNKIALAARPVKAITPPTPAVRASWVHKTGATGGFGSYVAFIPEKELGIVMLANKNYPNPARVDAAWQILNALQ
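E. coli AmpC (5.3 nM) in 20 mM phosphate pH 7.0 with 0.01% Triton X-100, preincubated 15 min RT with compound; nitrocefin (2 uL of 800 uM stock) hydrolysis followed by 480 nm absorbance every 20 s over 4 min.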
Anthrax LT inh: inhibitors of anthrax lethal toxin internalization. Potency, µM (series often up to 40 µM), most hits filed as inhibitors. actives 0.67% (n = 70,000). Cells, anthrax lethal toxin internalization, FRET ratio (460/530). AID 912; note: nearly all actives have a fitted effect of over 50% in size
AmpC inh no det: blocks E. coli AmpC beta-lactamase in absence of detergent; P00811; AmpC nitrocefin hydrolysis, absorbance 480 nm, no detergent; Potency, µM (top dose mostly 28.7 µM); actives 1.8% (n = 71,000); AID 585
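AmpC, 20 mM phosphate pH 7.0; 15 min cpd preinc, RT; start with nitrocefin (800 uM stock); A480 kinetic read, 20 s intervals, 4 min. No-enzyme wells = negative control.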
Prx2 Sm inh: Schistosoma mansoni Prx2 inhibition; actives 0.07% (n = 65,000); AID 448; S. mansoni Prx2 activity coupled to TGR/GSH (TGR is thioredoxin glutathione reductase), NADPH fluorescence loss, qHTS; Potency, µM
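Prx2 inhibition was measured as reduced NADPH consumption when electrons flowed from NADPH through TGR and glutathione to Prx2 and H2O2. Plates were read kinetically over 8 min; enzyme reagents were held at 4 deg C during dispensing.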
A number is an active result; - = inactive; ? = inconclusive; . = no result given; [ ] = another dose, or the depositor's remark. Sampled rows, rich in hits. Any-hit rate of the full collection: about 2.4%. Unless noted, calls come from the whole dose curve.

SMILES | AmpC det inh | Anthrax LT inh | AmpC inh no det | Prx2 Sm inh
CC(C)=CCC/C(C)=C/COc1c2ccoc2cc2oc(=O)ccc12 | - | ? | 13µM | -
O=C(Nc1ccccc1)Nc1ccc(S(=O)(=O)N2CCCCC2)cc1 | - | ? | - | -
Cc1nc2c(c(=O)n1Cc1ccccc1Cl)c1nc3ccccc3nc1n2Cc1ccco1 | - | 7.9µM | - | -
Cc1noc(NS(=O)(=O)c2ccc(NC(=O)COc3ccc(Cl)cc3Cl)cc2)c1C | - | ? | 6.31µM | .
CCC/C=C(\CCC)C(NS(=O)(=O)c1ccccc1)c1ccc(C(F)(F)F)cc1 (stereo unspecified) | - | ? | 13µM[single pt active] | -
O=C(O)/C=C\c1c2ccc(=O)c(O)c-2oc2c(O)c(O)ccc12 | 2µM | ? | 1.6µM | -
CN(C)CCC(C#N)(c1ccccc1)c1ccccc1 | -[5.75 µM] | -[8 µM] | -[5.75 µM] | -
COc1ccc(-c2cc(C(=O)NCc3cccs3)no2)cc1OC | - | - | - | .
Cc1nc2ccc(S(=O)(=O)NC(C(=O)N3CCCC3)C(C)C)cc2s1 (stereo unspecified) | - | - | 3.98µM[single pt active] | -
Brc1ccccc1CN1CCC(N2CCCCC2)CC1 | - | 10µM | - | .
CN1CCN(S(=O)(=O)c2ccc(NC(=O)Nc3cccc(Cl)c3)cc2)CC1 | - | 12.6µM | - | -
O=C1c2ccccc2C(Nc2ccc(S(=O)(=O)N3CCCCC3)cc2)N1c1ccccn1 (stereo unspecified) | - | ? | 3.16µM[single pt active] | -
Cc1ccc2oc(=O)c3cnn(CC(=O)N4CCCc5ccccc54)c3c2c1 | - | - | - | .
COc1cccc(-n2c(Cc3cc(=O)[nH]c(=O)[nH]3)nnc2SCC(=O)N2CCCC2)c1 | - | - | - | -
Cc1cc(=O)oc2cc(O)c(CN(C)CC(=O)O)cc12 | -[5.75 µM] | -[8 µM] | -[5.75 µM] | -
O=C(Nc1cccc(-c2nc3ccccc3[nH]2)c1)c1cccc(NC(=O)c2ccco2)c1 | - | 15.8µM | - | .
C[C@@H](C(=O)Nc1ccc2ccccc2c1)[C@H]1C[C@]1(C)[C@H](NC(=O)OCc1ccccc1)c1ccccc1 | - | ? | 7.94µM | -
CC(C)C[C@H]1C(=O)N2CCC[C@@H]2[C@]2(O)O[C@](NC(=O)[C@H]3C=C4c5cccc6[nH]cc(c56)C[C@H]4N(C)C3)(C(C)C)C(=O)N12 | - | ? | - | -
Cc1nc2ccc(S(=O)(=O)NC(C(=O)N3CCC(C)CC3)C(C)C)cc2s1 (stereo unspecified) | - | - | 3.98µM[single pt active] | -
C[C@@]12Cc3cnc(-c4ccccc4)nc3C[C@@H]1CC[C@@H]1[C@H]3CC[C@@](C)(O)[C@]3(C)CC[C@@H]12 | -[5.75 µM] | -[8 µM] | -[5.75 µM] | -
C=CC(C)(C)c1[nH]c2ccccc2c1C1=C(O)C(=O)C(c2c[nH]c3c(CC=C(C)C)cccc23)=C(O)C1=O | ? | 25.1µM | ? | -
CN1CCN(c2ncc3nc(CCc4ccccc4)c(=O)n(C4CC4)c3n2)CC1 | - | ? | - | -
CN1CCN(c2ncc3nc(-c4ccccc4)c(=O)n(CCC#N)c3n2)CC1 | - | - | - | -
O=c1cc(O)cc(/C=C\c2ccc(O)c(O)c2)o1 | - | - | 6.3µM | -
COc1cc2ccc(=O)oc2c(O)c1OCC=C(C)C | - | ? | - | -
SMILES | AmpC det inh | Anthrax LT inh | AmpC inh no det | Prx2 Sm inh
CC[C@@H](C)[C@H](NC(=O)OC(C)(C)C)c1nnc(S(=O)(=O)Cc2cc(C)ccc2C)o1 | ? | ? | ? | -
Cc1cccc(-n2nc3c(c2NC(=O)c2ccc(Br)o2)CSC3)c1 | - | ? | 10µM | -
CCOC(=O)N1CCC(NC(=O)Cn2nc(Cc3ccncc3)c3ccccc3c2=O)CC1 | - | - | 3.98µM[single pt active] | -
COc1ccc2c(c1)-c1nc(NC(=O)c3ccco3)sc1CC2 | - | - | - | -
O=C(CSc1nnc(Cc2cc(=O)[nH]c(=O)[nH]2)n1-c1ccccc1)N1CCCC1 | - | - | - | -
COC(=O)C1CCN(C(c2cc(OC)c(OC)c(OC)c2)c2sc3nc(C)nn3c2O)CC1 (stereo unspecified) | - | - | - | -
O=C(CCl)c1ccc(Cl)cc1Cl | - | 5µM | - | .
CC(NC(=O)c1cc(-c2ccc(O)cc2)on1)c1ccccc1 (stereo unspecified) | - | - | - | -
COc1cccc(Cn2nnc(C(=O)Nc3ccc(C)cc3)c2N)c1 | - | - | 4µM[single pt active] | -
Cc1cc(C)n2nc(SCC(=O)Nc3c(C)nn(-c4ccccc4)c3C)nc2n1 | - | - | - | -
CC(C)C[C@H](NC(=O)[C@@H](O)[C@@H](N)Cc1ccccc1)C(=O)O | - | ? | - | -
